# TWEAK Fn14 block: TWEAK-Fn14 signaling inhibition | inhibition, % at 10 µM | 360,000 tested, 2% active | TWEAK-stimulated Fn14 reporter cells, luciferase luminescence, 8 h; in the data active means inhibition above about 50%
# HIF-2a inh: HIF-2a inhibition; 786-0 RCC cells HIF-2a reporter, luciferase luminescence, overnight; inhibition, % at 18.8 µM; 360,000 tested, 0.72% active;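 active means inhibition of the luminescence signal of 40% or more relative to plate controls, in a single-dose primary screen at 18.75 µM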
# TROY NFkB inh: blocks TROY-dependent signaling in reporter cells; Q293 LMP1-TROYcd NF-kB luciferase reporter, 4 h; inhibition, % at 10 µM; 360,000 tested, 0.98% active; AID 1347056;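 active means compounds whose plate-normalised and pattern-corrected inhibition of the luciferase reporter signal at the single screening dose is 50% or more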
# MITF TRPM1 inh: reduces MITF-dependent TRPM1 promoter luciferase signal; SK-MEL-5 TRPM1 promoter luciferase, 24 h; 330,000 tested, 0.83% active; inhibition, % at 12.5 µM;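 active means mean inhibition across replicates of 60% or more, whatever share of single replicates reaches that level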
# Peg3 prom inh: inhibitors of Peg3 promoter; inhibition, % at 20 µM; AID 588405; 360,000 tested, 1.7% active; HeLa PEG-Prom luciferase reporter, luminescence, overnight;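 active means inhibition of at least 50% at 20 µM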
# LMP1 NFkB inh: inhibitors of Epstein-Barr LMP1-induced NF-kappaB reporter; inhibition, % at 12.5 µM; AID 504558; LMP1-induced NF-kappaB luciferase reporter cells, luminescence; 350,000 tested, 0.69% active; in the data active means inhibition above about 41%;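 further: 0% = neutral control wells and 100% = reference inhibitor control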
# * hit, by the source's call; x = no result given. A selection: hits, their analogues and other compounds. The true share with any hit is near 4%.
SMILES,TWEAK Fn14 block,HIF-2a inh,TROY NFkB inh,MITF TRPM1 inh,Peg3 prom inh,LMP1 NFkB inh
CN(C)S(=O)(=O)N1CCC(Oc2ccc(C(=O)NC3Cc4ccccc4C3)cc2)CC1,52.3*,-128.6,26.7,4.4,-120.2,1.0
Cc1ccc(S(=O)(=O)Nc2cc3c4c(c2)CCC(=O)N4CCC3)cc1,-0.1,-19.0,-7.7,-4.5,-43.6,1.3
Cc1ccc(-c2nc3ncccc3o2)cc1NC(=O)c1cccs1,-6.2,-18.1,-14.1,-3.1,-15.7,8.6
Cc1ccc(-c2nnn(CC(=O)Nc3ccc(S(=O)(=O)N4CCC(C)CC4)cc3)n2)cc1,-8.5,1.8,4.6,11.8,62.8*,-6.4
Cc1ccc(Cl)cc1N1CCN(c2cccc[n+]2C)CC1,18.9,11.9,3.0,16.6,10.7,2.8
NC1=NS(=O)(=O)NC1c1cccc(Cl)c1 (stereo not drawn),82.1*,15.9,0.8,10.5,5.5,3.3
CCOC(=O)c1c(-c2ccccc2)csc1NC(=O)CSc1nc(N)cc(N)n1,86.4*,17.0,43.5,16.6,4.5,-17.5
COc1ccc(S(=O)(=O)N2CCCCC2)cc1NC(=O)CCCOc1ccc(C)cc1,15.8,4.3,-21.0,7.3,12.7,-6.1
CCc1cccc2sc(N(CCCN3CCOCC3)C(=O)CS(=O)(=O)c3ccccc3)nc12,-8.6,-15.6,-2.4,1.4,-21.1,0.7
Cc1ccc(S(=O)(=O)N2CCN(C(=O)COC(=O)CCOc3ccc(C(C)(C)C)cc3)CC2)cc1,-0.2,12.9,21.8,11.2,22.7,10.4
O=C(NCC1CC1(Cl)Cl)Nc1ccc(Cl)c(Cl)c1 (stereo not drawn),28.7,-294.0,53.0*,-51.8,-230.0,-13.8
COc1cccc2oc3ccc(C#CC4(N)CCCCC4)cc3c(=O)c12,38.0,-167.4,49.4,23.1,60.2*,-10.8
COC(=O)[C@@H]1CCCN1C(=O)[C@@H](NC(=O)OC(C)(C)C)C(C)C,10.1,5.5,-1.4,-3.8,-7.1,8.7
S=c1nccc(-c2ccc3c(c2)CCO3)[nH]1,2.7,-134.4,-1.5,-10.6,-42.6,-10.3
O=c1c2[nH]c3cccc(Cl)c3c2ncn1CC1CCCO1 (stereo not drawn),87.3*,31.6,76.5*,-3.4,-28.2,-15.8
FC(F)(F)c1cc(CO[C@@H]2CCCN[C@@H]2c2ccccc2)cc(C(F)(F)F)c1,-4.1,-1.6,10.8,-2.5,71.8*,-12.4
COc1cccc2c1C1COC3C4CC(C(=O)O)C(C(C2)N13)N4C (stereo not drawn),60.9*,16.0,30.2,-5.3,-17.0,0.8
CCc1noc(C)c1C(=O)N(C)CC(=O)Nc1ccc(OC)cc1,5.2,-2.4,-6.1,-2.0,-9.2,-7.0
N#Cc1ccc(C(=O)OCC(=O)Nc2cccnc2Cl)cc1,-2.5,-2.6,14.2,0.2,-5.8,-0.6
CC(=O)c1ccc(NCCC(=O)c2ccccc2)cc1,69.0*,-129.0,49.1,-61.8,-109.5,-3.8
O=C1NC(c2ccc(Cl)cc2Cl)Oc2ccccc21 (stereo not drawn),-10.7,18.8,-14.1,-7.0,1.8,3.2
CCc1ccc(CN(Cc2cccnc2)C(=O)/C=C/c2ccc(OC)cc2)cc1,-31.7,-57.4,2.9,-6.7,-37.7,1.4
COc1ccccc1-c1cccc(-c2nc(C(=O)Nc3nccs3)cc3c2[C@H](CCO)N(C(C)=O)C3)c1,13.0,-19.4,10.1,x,x,x
Cc1ccc(C(=O)/C=C2\NCCNC2=O)cc1,14.6,-137.2,-28.5,-30.4,-170.3,9.5
CCC(=O)Nc1nc2ccc3sc(C)nc3c2s1,68.6*,-108.0,49.4,-5.0,-105.1,-8.1
SMILES,TWEAK Fn14 block,HIF-2a inh,TROY NFkB inh,MITF TRPM1 inh,Peg3 prom inh,LMP1 NFkB inh
O=C(CC(Nc1ccccc1)C(=O)O)c1ccccc1 (stereo not drawn),5.5,-222.3,-24.9,-104.1,-202.4,-49.2
O=S(=O)(O)c1cccc2c(N=Nc3ccc(O)c4ncccc34)cccc12,10.8,2.8,-26.8,12.7,0.9,1.1
CCCc1nn(C)c(C(=O)Nc2cccc(C)c2)c1Cl,35.0,-122.3,24.3,-43.5,-220.7,-9.0
CC(C)(C)c1cc(C(=O)NNC(=O)Nc2ccccc2)n(Cc2ccccc2)n1,2.9,30.9,5.9,7.7,17.6,5.7
CN(C)S(=O)(=O)c1ccc(C(=O)Nc2nc(-c3cccs3)cs2)cc1,55.9*,-17.4,54.7*,x,-0.3,-2.9
O=C(COc1ccc2ccccc2c1)Nc1nccs1,74.7*,-66.5,-28.1,-30.3,-98.3,2.4
COCCCNC(=O)C[C@H]1C[C@H](C(=O)N(C(C)C)C(C)C)[C@@]2(C)c3[nH]c4cc(CCC(=O)N(C)C)ccc4c3CCN2C1=O,6.7,-10.9,1.3,-1.3,6.9,-4.4
CN(C)CCCNc1nc2cc(-c3ccc(F)cc3)sc2c(=O)n1C,-48.0,-41.1,-18.9,x,90.4*,x
O=C(O)C1CCC(CNCc2ccncc2)CC1 (stereo not drawn),-7.8,13.9,-4.8,0.8,14.5,-1.4
Cc1ccc(C(=O)/C=C2\NCC(C)NC2=O)cc1 (stereo not drawn),54.1*,-7.7,x,10.7,6.0,23.5
COc1ccc(Nc2cc(C)nc(NCc3ccccc3)n2)cc1,-6.3,-7.5,-24.3,18.9,8.4,7.9
CCOc1ccc(NC(=O)N[C@@H](Cc2ccccc2)C(=O)O)cc1,-11.4,23.8,-1.3,7.6,3.3,-6.7
O=C(CCS(=O)(=O)c1ccccc1)Nc1nc2ccc(F)cc2s1,17.3,-42.2,-25.2,14.1,61.2*,-12.7
COc1ccc(-c2nnn(CC(=O)N(CC(=O)NC3CCCC3)c3ccccc3F)n2)cc1OC,-4.3,19.2,-6.0,-1.5,-3.0,2.2
Cc1oc(-c2ccc(Cl)cc2)nc1CN1CCC(C(=O)NCCCN2CCCC(C)C2)CC1 (stereo not drawn),-10.8,-6.0,-4.0,95.9*,43.2,-35.6
CC(C)c1ccccc1NC(=O)Nc1nc(C(N)Cc2ccc(C(F)(F)F)cc2)cs1 (stereo not drawn),4.0,13.6,1.4,x,108.4*,x
CC(C)(C)c1cc(C(=O)NNC(=O)Nc2cccc(Cl)c2)n(Cc2ccccc2)n1,22.6,11.7,26.1,9.5,19.6,53.0*
CN1C(=O)N(C)c2ccc(Br)c3cccc1c23,17.7,9.4,64.8*,8.3,-2.4,1.0
CCn1c2ccccc2c2nnc(SCC(=O)Nc3c(C)n(C)n(-c4ccccc4)c3=O)nc21,12.5,12.7,-2.8,10.4,0.4,-1.1
O=C(O)c1ccc(N/N=C/c2cccc3cccnc23)cc1,61.2*,-217.2,-32.2,-55.6,-193.1,-18.3
O=C(CSc1ncnc2ccccc12)Nc1ccc2c(c1)OCO2,64.9*,-38.7,-13.5,-28.3,-42.2,1.9
CCN(CC)c1ccc(/C=N/Nc2nc3ccccc3[nH]2)c(O)c1,53.1*,-119.0,54.8*,43.7,-11.6,55.1*
COc1ccc(NC(=O)COC(=O)/C=C/c2ccc(OC)c(S(=O)(=O)N3CCOCC3)c2)cc1,-2.1,8.1,-16.9,-12.3,12.5,53.7*
O=C1C2CCCCN2C(=O)N1CCCCN1CCN(c2ccccc2Oc2ccccc2)CC1 (stereo not drawn),8.3,13.9,0.6,-1.5,6.0,-9.2

# From PubChem
